Screening results: PubChem BioAssay, National Center for Advancing Translational Sciences (NCATS)
The list is not random: actives were taken first. Their share in the collection is about 7.1%.
ELG1 genotoxic – inducers of genotoxicity in HEK293T ELG1-luciferase cells. HEK293T ELG1-luciferase reporter, luminescence, 16 h. Potency, µM (doses to about 46 µM), for inactives: at the top dose activity change, positive = activation, actives largely listed as activators. 330,000 compounds, 1.3% hits. AID 504466; further: % of control where 0% means no effect; nearly all actives have a fitted effect of over 60% in size
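DMSO vehicle served as control against compound-treated ELG1-luciferase HEK293T cells; exposure lasted 16 hr at 37 °C and 5% CO2, followed by ONE-Glo luminescence detection after 30 min.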
p53 reactivator – re-activators of mutant p53; H1299 p53-A138V BP100-luciferase reporter, luminescence, 24 h; Potency, µM (series often up to 92.2 µM), inactives show top-dose activity change, positive = activation, hits mostly activators; 320,000 compounds, 0.063% hits; AID 504706; further: % of control where 0% means no effect; nearly all actives have a fitted effect of over 45% in size
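H1299 (p53-null), stable ts p53-A138V + BP100-Luc; 1000 cells/well, Opti-MEM/10% FBS; cpd 4 pt, 1:5; 24 h, 37 deg C, 5% CO2; detection reagent 10 min RT; luminescence.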
MCF10A rerep – induces DNA re-replication in MCF 10a normal breast cells. MCF 10A DNA re-replication, Hoechst nuclear intensity, 48 h. Potency, µM (highest dose often 46.1 µM), inactives show top-dose activity, positive = re-replication, most hits filed as activators. 350,000 compounds, 2.9% hits. AID 624296; further: % of control where 0% means no effect; nearly all actives have a fitted effect of over 50% in size
AT treatment – potential ataxia-telangiectasia treatments restoring KAP-1 phosphorylation; 320,000 compounds, 0.19% hits; F2112 A-T fibroblasts, KAP-1 phosphorylation AlphaLISA; neocarzinostatin DNA damage 30 min before lysis; Potency, µM (doses to about 57.5 µM), for inactives: top-dose activation, actives largely listed as activators; further: % of control where 0% means no effect; nearly all actives have a fitted effect of over 45% in size
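ATM-like activity read as KAP-1 phosphorylation via AlphaLISA donor/acceptor antibody pairs after lysis and 6 hr at 25C. Cells were ATM-null patient fibroblasts (F2112, hTERT), dosed 60 min, then exposed to the DSB inducer NCS for 30 min.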
ELG1 repair inh – blocks ELG1-dependent DNA repair in HEK293T cells | HEK293T ELG1-luciferase reporter, luminescence, 16 h; DNA damage induced by 5-fluorouridine | Potency, µM (doses to about 46.1 µM), for the others: top-dose activity change, negative = inhibition, actives largely listed as inhibitors | 330,000 compounds, 2.3% hits; further: on the % scale 0 is the no-effect control and ±100 the full control effect; nearly all actives have a fitted effect of over 55% in size
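In this reporter screen, reduction of luminescence relative to DMSO vehicle indicated activity. Compounds and 5-fluorouridine were added together to 2,000 cells per well, incubated for 16 hr at 37 °C, then developed with ONE-Glo.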
SW480 rereplic – DNA re-replication induction in SW480 cells | 340,000 compounds, 1.8% hits | Potency, µM (titrated, usually from 46.1 µM), inactives show at the top dose re-replication activation, most hits filed as activators | SW480 DNA re-replication, Hoechst DNA content imaging, 48 h; further: % of control where 0% means no effect; nearly all actives have a fitted effect of over 55% in size
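Per well, 250 cells were exposed to pinned compound for 48 hr. Nuclear DNA was visualised with Hoechst (40 min, 37 C) and total object intensity recorded by fluorescence scanning.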
Active calls of the source: *; ? = inconclusive; / = no result shown; [ ] = dose if it differs, or a comment. The call rests on the fitted dose curve; in most records, active means well fitted curve in the direction sought with a large enough effect; inconclusive means small, poorly fitted or top-dose-only effect, or another doubt; inactive means no such curve, though single readings can be large; an effect the other way counts as inactive or inconclusive. Potency means the concentration at half of the fitted maximal effect.

SMILES | ELG1 genotoxic | p53 reactivator | MCF10A rerep | AT treatment | ELG1 repair inh | SW480 rereplic
CCOC(=O)c1sc(NC(=O)CCc2ccccc2)nc1C | -2.3% | -19.6% | 19.9% | -3.4% | -10.4% | 5.8µM*
CC(Oc1ccccc1)C(=O)N1CCc2ccccc2C1 (stereo unspecified) | 2.6% | 24.2% | 8.6% | 8.3% | 2.7% | -64.3%
Cc1ccc(N2/C(=N/c3nc(C)cc(C)n3)NC(=O)CC2C(=O)O)cc1 (stereo unspecified) | -0.7% | 1.3% | 18.4µM* | -5.2% | -5.3% | 14.5%
Cc1ccc(-c2cnc3c(Cl)c(C)nn3c2)cc1 | ? | ? | ? | 2.0% | ? | 10.3µM*
O=C1CCCc2nc(N3CCCCC3)sc21 | 20.6µM* | ? | 15.7% | 2.0% | ? | 0.0%
CC(C)c1nc2oc3c(NCC4CCCO4)ncnc3c2c2c1CCC2 (stereo unspecified) | -3.3% | 7.1% | ? | 8.6% | 16.4µM* | 11.6%
COc1ccc(CNC(=O)C[C@H]2C[C@H](C(=O)N3CCCCC3)[C@@]3(C)c4[nH]c5cc(-c6ccco6)ccc5c4CCN3C2=O)cc1OC | -10.3% | -7.0% | -4.6% | 5.2% | 20.6µM* | 0.0%[9.22 µM]
COc1cc(-c2nnc(SCc3cc(=O)oc4cc(C)ccc34)o2)cc(OC)c1OC | 5.2% | -2.7% | 8.1% | -2.2% | 11.6µM* | 17.6%
COCCCN1C(=O)c2ccc(C(=O)Nc3ccc(C)cc3C)cc2C1=O | 0.1% | 2.0% | 3.8% | 13.6% | -1.2% | -9.3%
CCC(CN(C)C)Oc1cc(NCc2ccccc2)c2ncn(C(C)C)c2c1 (stereo unspecified) | -1.4% | -9.7% | ? | 1.7% | 3.2% | 18.4µM*
NC(=O)C1CCN(C(=O)c2ccc3nc(-c4ccccc4)c(-c4ccccc4)nc3c2)CC1 | -8.3% | 0.0% | -0.9% | 12.5% | -17.2% | 0.9%
C[C@@H]1CCC2[C@](C)(CO)[C@@H](O)CC[C@]2(C)[C@@]12CC[C@@](CO)(CC(=O)O)O2 (stereo partly specified) | 1.8% | 0.3% | -1.6% | -20.0% | -2.0% | 2.1%
Cc1csc(=O)n1CC(=O)OCC(=O)NNC(=O)c1ccc(Cl)cc1 | 1.0% | 11.2% | 5.9% | 14.3% | -1.0% | 0.8%
O=C1N=C2SCCN2C(=O)C1Cc1ccc(Cl)cc1 (stereo unspecified) | / | / | 11.5% | / | / | -2.1%
O=C(c1ccc(Cl)cc1)C1CCCN(Cc2cccn2-c2ccccn2)C1 (stereo unspecified) | -13.4% | -2.6% | 5.6% | 11.6% | ? | 2.1%
CCOc1ccc(C2=Nn3c(nnc3-c3ccccc3OC)SC2)cc1 | -4.9% | -3.2% | ? | 1.0% | -12.8% | 0.259µM*
Cc1cc(S(=O)(=O)N2CCCC2)ccc1OCC(=O)N1CCCCC1 | -1.8% | -1.4% | -6.0% | 6.5% | 0.3% | -3.5%
c1ccc(CNc2nc(N3CCN(Cc4ccccc4)CC3)nc3ccccc23)cc1 | -13.2% | 2.9% | 7.31µM* | 0.0% | ? | ?
O=C(CN1C(=O)c2ccccc2C1=O)NCC(=O)Nc1ccccc1 | / | / | -1.7% | / | / | -2.3%
COCCN(C(=O)COC(=O)/C=C/c1cccc(OC)c1)c1c(N)n(CC(C)C)c(=O)[nH]c1=O | 3.0% | 0.4% | -2.1% | 4.7% | 23.6% | -10.1%
COc1ccc(-c2cc(C(=O)OCC(=O)Nc3cc(C)on3)c3ccccc3n2)cc1OC | 6.4% | -9.0% | ? | -1.2% | -12.2% | -0.6%
NC(=O)c1c(N)sc(=S)n1-c1ccccc1 | -0.1% | -7.3% | 6.51µM* | 2.1% | -3.4% | -1.4%[9.22 µM]
COc1cccc(NC(=O)CCSc2ccc3ccccc3n2)c1 | 14.8% | 4.4% | 10.4% | 14.0% | ? | 0.3%
Cc1ccccc1OCC(=O)Nc1ccc2c(c1)Cc1ccccc1-2 | 0.5% | 2.5% | -0.4% | 9.5% | 26.2% | 5.4%
O=C(/C=C/Nc1cccc(F)c1)c1ccco1 | 3.16µM* | ? | -2.4% | / | ? | 0.8%
SMILES | ELG1 genotoxic | p53 reactivator | MCF10A rerep | AT treatment | ELG1 repair inh | SW480 rereplic
CCOC(=O)CCNC(=O)Nc1ccc2nc(C)n(Cc3ccc(Cl)cc3)c(=O)c2c1 | 2.8% | -7.7% | -0.8% | -18.5% | 14.6µM* | -7.8%
Cc1ccc(-c2cc(C(=O)Nc3c(C)n(C)n(-c4ccccc4)c3=O)c3ccccc3n2)cc1 | -5.6% | -16.2% | 8.8% | 8.4% | 13µM* | -5.6%
COc1ccc(N2CCN(C(=O)[C@@H](NC(=O)c3ccccc3Cl)C(C)C)CC2)cc1 | -3.8% | 2.6% | -29.0% | 2.8% | -2.1% | ?
O=C(Cc1cccs1)Nc1ccc(Cl)c(S(=O)(=O)N2CCOCC2)c1 | -7.0% | -4.9% | -15.1% | 0.0% | -29.8% | 5.8µM*
CN(C)CC(O)CN(c1ccccc1)c1ccccc1 (stereo unspecified) | -4.3% | 0.4% | -16.5% | 4.1% | ? | -22.0%
C=C1CCC(O)C/C1=C/C=C1\CCC[C@]2(C)[C@@H]([C@H](C)/C=C/[C@H](C)C(C)C)CC[C@@H]12 (stereo partly specified) | / | / | ? | / | / | 7.8%
Cc1c(Cl)cccc1NC(=S)NNS(=O)(=O)c1ccc([N+](=O)[O-])cc1 | -1.0% | -0.7% | 7.1% | 19.9% | -20.3% | 6.6%
CC(=O)Nc1ccc(C=NNc2ccc([N+](=O)[O-])cn2)cc1 | / | / | 9.6% | / | / | -0.2%
O=C(CCl)Nc1ccc(-c2ccccc2)cc1 | -9.2% | -15.0% | 16.4µM* | 1.1% | ? | ?
CC1CC(C)CN(C(=O)C2CCN(S(=O)(=O)c3c(Cl)cccc3Cl)CC2)C1 (stereo unspecified) | -0.8% | -2.5% | ? | -7.9% | 1.4% | -5.8%
COc1ccc2nc(-c3ccccn3)[nH]c2c1 | 5.17µM* | / | 1.9% | 28.0% | ? | -17.8%
Cc1cc(C)c(C)c(S(=O)(=O)N2CCN(c3ccccn3)CC2)c1C | -2.2% | -1.9% | 9.7% | -2.5% | 5.4% | -15.3%
CC1CCc2nc3ccccc3c(C(=O)OCC(=O)NC3CCS(=O)(=O)C3)c2C1 (stereo unspecified) | -4.7% | -3.4% | -1.8% | 0.4% | -2.5% | 1.0%
Cc1ccc(/C=N/NC(=O)c2cc(C3CC3)nc3ccccc23)o1 | 7.0% | 10.3% | 5.8µM* | -7.6% | ? | 20.6µM*
CCc1ccc(S(=O)(=O)/N=C2/C=C(Sc3ncn[nH]3)C(=O)c3ccccc32)cc1 | -15.2% | -31.3% | 3.26µM* | -7.7% | 20.6µM* | 4.61µM*
CCC/C(O)=C1\C(=O)CC(C)(C)CC1=Nc1cccc([N+](=O)[O-])c1 | -2.6% | 6.8% | ? | 0.0% | 8.9% | 9.9%
COc1cc(C(=O)NC2CCN(C)CC2)ccc1Nc1ncc2c(n1)N(C1CCCCC1)CCC(=O)N2C | / | / | 0.651µM* | / | / | 1.46µM*
CC1=NN(C(N)=S)C(=O)C1N=Nc1c(C)n(C)n(-c2ccccc2)c1=O (stereo unspecified) | / | / | -1.8% | / | / | -11.0%
O=C(Nc1cccc(C(F)(F)F)c1)c1cccc(NS(=O)(=O)c2ccc(O)c(C(=O)O)c2)c1 | 2.8% | -1.3% | -0.8% | 28.6% | 25.6% | 1.4%
